This is a sample that favours compounds with a hit; in the whole collection about 3.7% have one here.
Bead autofluor: compound fluorescence in toxin protease inhibitor counterscreen | compound autofluorescence counterscreen, microsphere flow cytometry; active compounds read high | fluorescence intensity (concentration not given with the values) | hit rate 3.1% among 360,000 | AID 624483; in the data active = fluorescence intensity above about 16000; inconclusive = no clear call, values can overlap the other calls
BoNT-A LC inh2: BoNT/A light chain protease inhibitors, primary screen, biochemical, flow cytometry, MLPCN library; Botulinum neurotoxin type A light chain protease (Clostridium botulinum A str. ATCC 3502); multiplex microsphere protease substrate cleavage; inhibition, % at 10 µM; hit rate 0.17% among 360,000; note: plate controls were buffer without enzyme for full effect and enzyme alone for no effect
MazF activator: activators of E. coli MazEF toxin-antitoxin RNase, primary screen, biochemical, fluorescence, uHTS | Endoribonuclease toxin MazF (Escherichia coli (strain K12)), P0AE70 | FAM/BHQ RNA-DNA oligo cleavage fluorescence, 5 h | activation, % at 20 µM | hit rate 0.32% among 350,000 | AID 504720, 2011; in the data active = activation above about 50%
BoNT F protease: BoNT/F light chain protease inhibitors, primary screen, biochemical, flow cytometry, MLPCN library; Botulinum neurotoxin type F light chain protease (Clostridium botulinum); Multiplex microsphere protease cleavage assay; inhibition, % at 10 µM; hit rate 0.22% among 360,000; AID 588497, 2011; in the data active = inhibition above about 35%, passing the limit was not always enough; inconclusive = no clear call, values can overlap the other calls; note: plate controls were buffer without enzyme for full effect and enzyme alone for no effect
Anthrax LF inh2: Bacillus anthracis LF protease inhibitors, primary screen, biochemical, multiplex microsphere, MLPCN library; multiplex microsphere protease cleavage assay; AID 588501, 2011; Lethal factor (Bacillus anthracis), P15917; inhibition, % at 10 µM; hit rate 0.12% among 360,000; note: plate controls were buffer without enzyme for full effect and enzyme alone for no effect
Target sequence (P15917 whole entry, looked up): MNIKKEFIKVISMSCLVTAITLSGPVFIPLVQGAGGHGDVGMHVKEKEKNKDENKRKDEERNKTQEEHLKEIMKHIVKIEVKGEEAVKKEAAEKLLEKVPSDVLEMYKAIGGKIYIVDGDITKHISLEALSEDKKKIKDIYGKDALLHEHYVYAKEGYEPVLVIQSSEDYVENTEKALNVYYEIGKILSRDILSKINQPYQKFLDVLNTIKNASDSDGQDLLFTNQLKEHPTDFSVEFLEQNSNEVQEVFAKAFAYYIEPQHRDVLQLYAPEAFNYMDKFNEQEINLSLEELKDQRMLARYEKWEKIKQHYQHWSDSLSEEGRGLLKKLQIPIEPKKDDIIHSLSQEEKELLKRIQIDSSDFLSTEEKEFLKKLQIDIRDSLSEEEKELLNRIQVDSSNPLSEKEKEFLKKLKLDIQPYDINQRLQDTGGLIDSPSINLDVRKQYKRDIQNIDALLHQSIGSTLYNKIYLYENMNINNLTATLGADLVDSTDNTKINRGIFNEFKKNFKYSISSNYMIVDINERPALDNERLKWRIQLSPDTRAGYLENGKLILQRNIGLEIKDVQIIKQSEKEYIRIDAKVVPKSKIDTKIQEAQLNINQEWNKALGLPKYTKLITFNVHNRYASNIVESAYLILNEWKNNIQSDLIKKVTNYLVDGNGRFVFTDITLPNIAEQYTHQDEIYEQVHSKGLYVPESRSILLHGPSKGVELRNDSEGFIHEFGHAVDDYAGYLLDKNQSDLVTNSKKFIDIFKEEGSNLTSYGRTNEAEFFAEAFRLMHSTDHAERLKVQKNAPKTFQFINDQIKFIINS
An asterisk follows results filed as active. Cut-off read from the data, not from the text of the source, unless noted: active = inhibition above about 30%; inconclusive = no clear call, values can overlap the other calls; inactive = below that.

Results for Cc1cccc(CN2CCN(C3CN(Cc4cn(Cc5ccc(Cl)cc5)nn4)S(=O)(=O)C3)CC2)c1 (stereo unspecified) ?
Bead autofluor: 4912; BoNT-A LC inh2: 0; BoNT F protease: -11; Anthrax LF inh2: 1

How did COc1ccc(C2C(=O)N(C3CCCCCC3)CC(=O)N2Cc2ccccc2)cc1OC (stereo unspecified) do in these assays?
Bead autofluor: 19721*; BoNT-A LC inh2: 1; MazF activator: 2; BoNT F protease: 0; Anthrax LF inh2: -2

How did CCC(C)NC(=O)c1c(N)n(CCCOC)c2nc3ccccc3nc12 (stereo unspecified) do in these assays?
Bead autofluor: 17608*; BoNT-A LC inh2: 8; MazF activator: 10; BoNT F protease: 6; Anthrax LF inh2: -12

What do the screens show for `O=C(O)c1ccccc1-c1csc(-c2ccccc2)n1`?
Bead autofluor: 4999; BoNT-A LC inh2: -3; MazF activator: -2; BoNT F protease: -18; Anthrax LF inh2: -2

What do the screens show for `O=C(O)C1CC=CCC1C(=O)NCc1ccc2c(c1)OCO2` (stereo unspecified)?
Bead autofluor: 23458*; BoNT-A LC inh2: -2; MazF activator: -7; BoNT F protease: -4; Anthrax LF inh2: 1

How did CCCc1ccc(OCc2ccc(C(=O)O)o2)c(OC)c1 do in these assays?
Bead autofluor: 2799; BoNT-A LC inh2: 0; MazF activator: -1; BoNT F protease: 4; Anthrax LF inh2: 1

Results for N#CCCn1cc(/C=C(\C#N)c2nc3ccccc3s2)c(-c2ccc(F)cc2)n1 ?
Bead autofluor: 9873; BoNT-A LC inh2: 0; MazF activator: 53*; BoNT F protease: -4; Anthrax LF inh2: 2

How did Cc1oc(C(=O)O)cc1COc1ccc2c3c(c(=O)oc2c1C)CCC3 do in these assays?
Bead autofluor: 16185*; BoNT-A LC inh2: 0; MazF activator: -7; BoNT F protease: -5; Anthrax LF inh2: 0

How did CC(=O)NCCNc1nc(NCC2CC2)nc2cc(-c3ccccc3)sc12 do in these assays?
Bead autofluor: 3924; BoNT-A LC inh2: 1; BoNT F protease: -1; Anthrax LF inh2: 5

Results for Cc1ccc(C#CC[N+]2(C)CCCCC2)cc1 ?
MazF activator: 7

How did CC(=O)NC(c1cccc(F)c1)c1nc(-c2cnn(C)c2)cs1 (stereo unspecified) do in these assays?
Bead autofluor: 2761; BoNT-A LC inh2: 0; BoNT F protease: -2; Anthrax LF inh2: 2

How did CCCn1c(SCC(=O)N2CCc3ccccc3C2)nc2c1c(=O)n(C)c(=O)n2C do in these assays?
Bead autofluor: 23593*; BoNT-A LC inh2: -1; MazF activator: -2; BoNT F protease: -1; Anthrax LF inh2: -1

Results for COc1cccc(N2C(=NC(=O)C3CCCCC3)SC3CS(=O)(=O)CC32)c1 (stereo unspecified) ?
Bead autofluor: 5147; BoNT-A LC inh2: 0; MazF activator: 1; BoNT F protease: 6; Anthrax LF inh2: 1

How did CCn1c(SCC(=O)Nc2cc(C)on2)nc2c(c1=O)SCC2 do in these assays?
Bead autofluor: 6142; BoNT-A LC inh2: -1; MazF activator: 2; BoNT F protease: 1; Anthrax LF inh2: 1

What do the screens show for `CCCCNC(=O)c1ccc(N2CCOCC2)c(NS(=O)(=O)c2ccc(OC)cc2)c1`?
Bead autofluor: 20173*; BoNT-A LC inh2: 9; MazF activator: 10; BoNT F protease: 8; Anthrax LF inh2: 2

How did CCn1c(S(=O)(=O)O)nc2ccccc21 do in these assays?
Bead autofluor: 4781; BoNT-A LC inh2: 0; MazF activator: 7; BoNT F protease: 2; Anthrax LF inh2: 12

How did COc1ccc(NC2=Nc3ccccc3N3C2=Nc2c(c(C)nn2-c2ccc(C)cc2)C3c2cccnc2)cc1 (stereo unspecified) do in these assays?
Bead autofluor: 15892; BoNT-A LC inh2: inconclusive; MazF activator: 6; BoNT F protease: 44*; Anthrax LF inh2: 60*

Results for CCCOC(=O)Nc1nnc(CCC)s1 ?
Bead autofluor: 21272*; BoNT-A LC inh2: 7; MazF activator: 1; BoNT F protease: 10; Anthrax LF inh2: 2

How did O=C(COc1ccc(S(=O)(=O)N2CCOCC2)cc1)NCc1ccccn1 do in these assays?
Bead autofluor: 4486; BoNT-A LC inh2: -1; MazF activator: -4; BoNT F protease: 0; Anthrax LF inh2: -6

How did CCOc1ccc(OCCSc2nc(C)cc(=O)[nH]2)cc1 do in these assays?
Bead autofluor: 2771; BoNT-A LC inh2: 0; MazF activator: 2; BoNT F protease: -2; Anthrax LF inh2: 0

How did O=C(NCCCN1CCOCC1)c1ccc(CNS(=O)(=O)c2ccc(F)cc2)cc1 do in these assays?
Bead autofluor: 16290*; BoNT-A LC inh2: inconclusive; MazF activator: 4; BoNT F protease: 0; Anthrax LF inh2: 2

How did Cc1cc(C)c2cc(C#N)c(NCCCN)nc2c1 do in these assays?
Bead autofluor: 5660; BoNT-A LC inh2: 10; BoNT F protease: 1; Anthrax LF inh2: 14

What do the screens show for `C/C(=N/NC(=O)CN1CCN(Cc2ccccc2Cl)CC1)c1ccco1`?
Bead autofluor: 3074; BoNT-A LC inh2: -1; MazF activator: 9; BoNT F protease: 27; Anthrax LF inh2: 7

What do the screens show for `CCOC(=O)c1c(C)[nH]c(C)c1C(=O)COC(=O)c1ccc(S(=O)(=O)N(CC)CC)cc1`?
Bead autofluor: 16763*; BoNT-A LC inh2: inconclusive; MazF activator: -8; BoNT F protease: -3; Anthrax LF inh2: -7

How did CC(C)n1cc(/C=C2/NC(=O)N(c3cccc(Cl)c3)C2=O)c2ccccc21 do in these assays?
Bead autofluor: 9444; BoNT-A LC inh2: -1; MazF activator: -8; BoNT F protease: -7; Anthrax LF inh2: -2

How did CCOC(=O)C1CCCN(C(=O)C(=O)c2cn(CC(=O)N3CCOCC3)c3ccccc23)C1 (stereo unspecified) do in these assays?
Bead autofluor: 19022*; BoNT-A LC inh2: -53; MazF activator: -5; BoNT F protease: -98; Anthrax LF inh2: -7

How did Cc1ccsc1/C=c1\sc2ncnn2c1=O do in these assays?
Bead autofluor: 20527*; BoNT-A LC inh2: -2; MazF activator: -10; BoNT F protease: -2; Anthrax LF inh2: -1

How did COC(=O)C1=CN(c2cccc(Cl)c2)C=C(C(=O)OC)C1c1cccc(OC)c1 do in these assays?
Bead autofluor: 5641; BoNT-A LC inh2: 0; MazF activator: -7; BoNT F protease: -4; Anthrax LF inh2: 0

Results for CCCc1ccc(C(=O)N2CCN(c3ccccc3OCC)CC2)cc1 ?
Bead autofluor: 25022*; BoNT-A LC inh2: -3; MazF activator: -5; BoNT F protease: -8; Anthrax LF inh2: 0

How did Cc1cccc(-c2c3c(=O)n(C)c(=O)n(C)c3cn2-c2ccc(O)cc2)c1 do in these assays?
Bead autofluor: 20937*; BoNT-A LC inh2: -1; MazF activator: 7; BoNT F protease: -2; Anthrax LF inh2: 0

Results for COc1ccc(C)cc1NC1=C(Cl)C(=O)N(C2CCCCC2)C1=O ?
Bead autofluor: 22693*; BoNT-A LC inh2: -1; MazF activator: -2; BoNT F protease: -5; Anthrax LF inh2: -3

What do the screens show for `O=C1CCCN1c1ccc(C(=O)N(Cc2nnc(-c3ccc(Cl)cc3)o2)C2CC2)cc1`?
MazF activator: 9

Results for c1ccc(Nc2nc(N3CCCC3)nc(N3CCCC3)n2)cc1 ?
Bead autofluor: 20430*; BoNT-A LC inh2: 1; MazF activator: -3; BoNT F protease: -1; Anthrax LF inh2: -5

Bioassay records (PubChem BioAssay)
